# Assay outcomes (PubChem BioAssay)
# PREPL inh – inhibits the human prolyl oligopeptidase-like enzyme. recombinant PREPL, fluorescence polarization activity-based probe. 0.68% of 320,000 active. inhibition, % at 5.96 µM. AID 2751
# ALR H2O2 inh – blocks human ALR sulfhydryl oxidase activity. P55789. purified ALR, DTT oxidation, H2O2 HRP-luminol luminescence. inhibition, % (test concentration not listed). 3.8% of 290,000 active. AID 485317;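 active = mean replicate inhibition above about 79%, with every replicate also reaching it, limit read from the data; inconclusive = only one of the two criteria met; inactive = mean below limit and not every replicate reaching it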
# Target sequence (P55789 whole entry, looked up): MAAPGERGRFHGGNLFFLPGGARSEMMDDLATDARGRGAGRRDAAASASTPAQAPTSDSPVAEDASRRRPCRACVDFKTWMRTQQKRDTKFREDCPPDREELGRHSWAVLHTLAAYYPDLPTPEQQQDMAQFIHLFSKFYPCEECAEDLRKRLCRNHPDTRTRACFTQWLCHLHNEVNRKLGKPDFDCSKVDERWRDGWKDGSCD
# AI-2 QS mod – modulates the Vibrio harveyi AI-2 quorum sensing system. activity change, % at 7.5 µM. AID 2094. 0.4% of 300,000 active. Vibrio harveyi JMH597 AI-2 luminescence/OD600 ratio, 9 h; stronger effect = lower value; strain lacks LuxN and CqsS sensors; 0 = neutral-control median; in the data active = activity change below about -75%, passing the limit was not always enough; inconclusive = no clear call, values can overlap the other calls;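 note: luminescence divided by OD600 gain over 9 h not by final OD600 alone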
# CHT PAM – human CHT allosteric activation; B-score at 10 µM; CHT-expressing cells, membrane potential dye, choline EC20; stronger effect = higher value; LV-AA mutant CHT in HEK293 cells; 0.49% of 310,000 active; AID 488977;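 active = initial fluorescence not abnormally high and integrated response B-score, plate-corrected, over 3 SD above library mean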
# CHT block – human CHT choline transport inhibition | B-score at 10 µM | AID 488975 | Q9GZV3 | 0.86% of 310,000 active | CHT-expressing cells, membrane potential dye, choline response; stronger effect = lower value;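 active = B-score over 3 SD under the library average, and starting fluorescence ratio not unusually high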;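 note: choline stimulus applied at its EC90 after an EC20 pre-addition; B-score computed on integrated fluorescence ratio after choline addition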
# PREPL confirm – human PREPL inhibition, confirmation. shares compounds with PREPL inh. recombinant PREPL, fluorescence polarization activity probe. AID 2803. inhibition, % at 5.96 µM. 67% of 2,000 active
# Hits are given with their value; n = inactive; u = inconclusive; x = no result given. Shown are actives, neighbours in structure and some others; about 5% of the full set was active somewhere. Cut-off read from the data, not from the text of the source, unless noted: active = inhibition above about 43%; inactive = the rest.
SMILES,PREPL inh,ALR H2O2 inh,AI-2 QS mod,CHT PAM,CHT block,PREPL confirm
COc1ccc(-c2cc(C(=O)Nc3ccc4c(c3)OCO4)no2)cc1,n,n,n,n,n,x
Cc1c(OCC(=O)NCc2cccnc2)ccc2c3c(c(=O)oc12)CCCC3,n,n,n,n,n,x
CC(C)(C)N(Cc1ccccc1)C(=O)COc1cccnc1[N+](=O)[O-],n,x,n,n,n,x
CC(=O)Oc1ccccc1C1C[C@]2(C)CC(=O)NC2N1C(C)=O (stereo partly specified),n,n,n,n,n,x
Cc1ccc(Nc2nc(-c3sc(C)nc3C)cs2)cc1,46,n,n,n,n,n
O=C(N/N=C/c1cc(Cl)c(O)c(Cl)c1)c1cc2c(ccc3ccccc32)o1,59,n,u,n,n,69
Cc1ccc(S(=O)(=O)Nc2ccc3c(c2)CC(=O)N([C@H](C)CO)C[C@H](C)[C@H](CN(C)Cc2ccc4c(c2)OCO4)O3)cc1,51,n,x,x,x,53
CC(C)(C)NC(=O)CSC(=Nc1cccc(F)c1)NC#N,64,n,n,n,n,n
C/C(=N\Nc1nc2ccccc2s1)c1cccs1,44.9,x,n,n,n,51.4
COc1ccc(NC(=O)Nc2cccc3c2O[C@@H](CN(C)CC2CCCCC2)[C@@H](C)CN([C@H](C)CO)C3=O)cc1,57,n,x,x,x,51
CCOC(=O)C1CCCN(C(=O)C2c3ccccc3Oc3ccccc32)C1 (stereo unspecified),65,n,n,n,n,n
N#CCC(=O)Nc1ncn(Cc2ccccc2Cl)n1,54,n,n,n,n,n
COc1ccc(CCNc2nc(-c3sc(N)nc3C)cs2)cc1OC,43,n,n,n,n,n
CCOc1ccccc1NC(=O)C(NCC1CCCCC1)c1ccccc1 (stereo unspecified),n,n,n,n,n,x
COc1c(O)ccc(/C=C(\C#N)c2nc3ccccc3[nH]2)c1[N+](=O)[O-],55.9,87.2,n,n,n,n
O=C(C[C@H]1C/C=C\C[C@@H](Cc2ccc(F)cc2)C(=O)OC[C@@H](Cc2c[nH]c3ccccc23)NC1=O)NCCO,45,n,x,x,x,n
Cc1ccc2[nH]c(-c3cccc(F)c3)cc(=O)c2c1,n,n,n,n,n,x
CCN(CC)CCC(=O)Nc1cccc2c1C(=O)c1ccccc1C2=O,n,n,n,n,n,x
CCCn1c(SCc2nc(-c3cccs3)no2)nnc1-c1ccncc1,n,n,n,n,n,x
O=C(O)c1ccccc1NS(=O)(=O)c1cccc(C(F)(F)F)c1,n,n,n,n,n,x
Cc1nc2c3c(sc2c(=O)[nH]1)NC(=O)CC3c1ccccc1Cl (stereo unspecified),n,x,n,n,n,x
O=C(COc1ccccc1/C=C1/NC(=O)NC1=O)Nc1ccccc1,n,n,n,n,n,x
Cc1ccc(C(=O)NC(=S)Nc2cc(-c3nc4ccccc4s3)ccc2C)cc1,n,n,n,n,n,x
Cc1cccc(OC(C)C(=O)Nc2ccc(N3CCCCC3)cc2)c1 (stereo unspecified),44,n,n,n,n,44
COc1cc(C2NC(=O)CS2)cc(OC)c1OC (stereo unspecified),n,x,n,n,n,x
SMILES,PREPL inh,ALR H2O2 inh,AI-2 QS mod,CHT PAM,CHT block,PREPL confirm
CCN1CCN(C(c2cccs2)C(C)NC(=O)c2ccccc2)CC1 (stereo unspecified),n,n,n,n,n,x
COc1cc2[nH]c3c(N4CCN(c5ccccn5)CC4)ncnc3c2cc1OC,69,99,n,n,n,69
Cc1ccc(SCC(=O)Nc2ccc(N3CCOCC3)cc2)cc1C,44,n,x,x,x,n
CCS(=O)(=O)c1ccc(-c2cccc(NC(=O)COc3ccc(Cl)cc3)c2)nn1,n,n,n,n,n,x
COc1ccc(C(=O)CSc2nnc(-c3ccco3)n2CC2CCCO2)cc1 (stereo unspecified),n,n,n,n,n,x
CCC[C@@H](CN1CCC[C@H]1CN1C(N)=NC[C@H]1CC(C)C)N1C[C@@H]([C@H](C)CC)N(CCc2ccc(Cl)c(Cl)c2)C1=N,52,x,x,x,x,n
O=C(Nc1cccc(S(=O)(=O)N2CCCCC2)c1)C1CCCN1S(=O)(=O)c1ccccc1F (stereo unspecified),n,n,x,x,x,x
Oc1sc(C=Nc2ccc(F)cc2)c2ccccc12,51,n,n,n,n,51
CCOC(=O)N1CCN(c2nc3ccc(C(=O)c4ccccc4)cc3n3cnnc23)CC1,61,n,n,n,n,n
CCCCC(=O)Oc1c(S(=O)(=O)c2ccc(C)cc2)c(C)nn1C(C)(C)C,n,n,n,n,n,x
O=[N+]([O-])c1ccccc1CNC(Cc1ccccc1)c1ccccc1 (stereo unspecified),n,n,n,n,n,x
CC(C)N1CCN(c2ccc(OC[C@H]3CO[C@](Cn4cncn4)(c4ccc(Cl)cc4Cl)O3)cc2)CC1,56.7,n,x,n,n,46.5
COc1cccc2cc(C(C)OC(=O)Nc3ccc(C)cc3)oc12 (stereo unspecified),n,n,n,n,n,x
O=C(Cn1c(O)c(/C=C2\C=Nc3ccc(Br)cc32)sc1=O)N1CCCC1,43,x,n,n,n,n
COc1cccc(/C=N/N2CCOCC2)c1O,n,n,n,n,n,x
CC(C)(C)n1cnc2cc(NC(=O)c3ccc(Cl)cc3)ccc21,n,n,n,n,n,x
COCCCNC(=O)CCCN1C(=O)c2cccnc2Sc2ccccc21,n,n,n,n,n,x
O=C(N/N=C/c1c[nH]c2ccccc12)c1cc(Cl)ccc1O,n,n,n,n,n,x
Fc1ccc2[nH]c3c(N4CCN(c5ccccc5)CC4)ncnc3c2c1,62,n,n,n,n,48
COCCn1nnnc1C(c1ccccc1)N1CCN(C)CC1 (stereo unspecified),n,n,n,n,n,x
CN(C)c1ccc(C(CNC(=O)COc2ccc(Cl)cc2)N2CCCC2)cc1 (stereo unspecified),67,n,n,n,n,53
Cc1cccc(OCC(=O)Nc2ccc(N3CCN(C(=O)c4ccco4)CC3)cc2)c1,55,n,n,n,n,50
O=C(Nc1cccc(C(F)(F)F)c1)C1CCCO1 (stereo unspecified),n,n,n,n,n,x
CCc1cccc(NC(=O)CSc2nc3c(c(=O)[nH]2)CCCC3)c1,n,n,n,n,n,x
Cc1ccc(C(=O)Nc2ccc(Br)cc2)cc1S(=O)(=O)Nc1ccccn1,43.3,n,n,n,n,n
Cc1cc(/C=C(/C#N)c2nc3ccccc3[nH]2)c(C)n1-c1cccc([N+](=O)[O-])c1,43.6,n,n,n,n,n
CC(C)(C)Cc1nnc(NC(=O)CSc2ccccc2)s1,n,n,n,n,n,x
